An excerpt weighted towards active compounds, which were near 1.7% of everything screened.
PfHsp40 yeast: compounds rescuing yeast from Plasmodium falciparum HSP40 toxicity; S. cerevisiae expressing PfHsp40, growth rescue, ATP luminescence; growth rescue, % at 12.5 µM; 0.68% of 340,000 active; AID 504582; in the data active = growth rescue above about 28%, passing the limit was not always enough; inconclusive = no clear call, values can overlap the other calls;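 note: yeast W303a lacking pdr1 and pdr3 grown in galactose medium; growth measured after three days at 30 °C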
CCHF vOTU inh: blocks the CCHF virus ovarian tumor domain protease; 0.55% of 370,000 active; CCHFV vOTU protease, Pep-AMC fluorescence; AID 651958; inhibition, % at 11.5 µM; in the data active = inhibition above about 30%; note: 0% = vehicle wells with enzyme and 100% = no enzyme wells
RecA splice inh: blocks M. tuberculosis RecA intein splicing; P9WHJ3; cell-free RecA intein splicing, fluorescence; inhibition, % (concentration not given with the values); 0.75% of 290,000 active; in the data active = inhibition above about 30%; inconclusive = no clear call, values can overlap the other calls;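 note: 0% = vehicle wells and 100% = reference inhibitor control wells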
Target sequence (P9WHJ3 whole entry, looked up, canonical isoform): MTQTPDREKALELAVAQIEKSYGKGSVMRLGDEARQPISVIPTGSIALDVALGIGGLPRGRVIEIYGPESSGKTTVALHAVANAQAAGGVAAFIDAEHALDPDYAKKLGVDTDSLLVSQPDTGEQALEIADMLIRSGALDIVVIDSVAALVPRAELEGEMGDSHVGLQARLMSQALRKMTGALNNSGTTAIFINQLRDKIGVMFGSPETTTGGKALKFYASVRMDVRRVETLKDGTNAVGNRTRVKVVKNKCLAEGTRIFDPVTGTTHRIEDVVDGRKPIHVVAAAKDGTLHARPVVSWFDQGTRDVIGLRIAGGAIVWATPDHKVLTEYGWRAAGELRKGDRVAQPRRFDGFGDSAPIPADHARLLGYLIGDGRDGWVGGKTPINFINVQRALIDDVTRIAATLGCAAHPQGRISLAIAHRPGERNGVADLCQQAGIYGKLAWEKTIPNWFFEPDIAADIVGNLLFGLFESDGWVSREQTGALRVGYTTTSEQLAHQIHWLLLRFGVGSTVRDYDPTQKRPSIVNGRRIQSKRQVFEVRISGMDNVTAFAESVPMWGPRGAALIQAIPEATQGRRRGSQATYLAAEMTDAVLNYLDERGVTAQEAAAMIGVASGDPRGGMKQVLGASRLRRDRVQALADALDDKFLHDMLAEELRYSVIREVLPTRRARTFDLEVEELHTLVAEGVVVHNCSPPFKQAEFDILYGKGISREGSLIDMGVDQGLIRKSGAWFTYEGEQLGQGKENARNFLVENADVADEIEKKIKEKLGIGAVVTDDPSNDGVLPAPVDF
Mtb hypoxia inh: reduces hypoxia-regulated biosensor signal in M. tuberculosis. M. tuberculosis hypoxia-regulated fluorescent reporter, fluorescence. fluorescence inhibition, % (test concentration not listed). 0.1% of 300,000 active. AID 1159583; in the data active = fluorescence inhibition mostly above about 23%, no sharp cut-off; inactive = mostly below about 17%
Mtb betalactam: beta-lactam sensitization of Mtb H37Rv; M. tuberculosis H37Rv growth with meropenem, percent inhibition; inhibition, % at 25 µM; 0.27% of 330,000 active; AID 434955; call rule not given here;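 note: growth measured after seven days incubation then overnight dye step; 0% = bacteria only wells and 100% = bacteria with antibiotic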
Active calls of the source: *; ! = a repeat was not active.

For Cc1onc(-c2ccccc2)c1C(=O)NNC(=O)c1ccccc1 the results were PfHsp40 yeast 0, CCHF vOTU inh -8, Mtb hypoxia inh 1 and Mtb betalactam -3.
For C=CCn1c(=C(C#N)C(=O)NCC2CCCO2)sc(=Cc2ccccn2)c1=O (stereo unspecified) the results were Mtb hypoxia inh -3.
COc1cc(N)c2ncccc2c1SC was read as CCHF vOTU inh 28.
Screening Cc1ccc([C@H]2C(C(=O)O)=CC[C@@H](c3ccc(C)cc3)N2S(=O)(=O)c2ccc(C)cc2)cc1 returned PfHsp40 yeast 0, CCHF vOTU inh 27, Mtb hypoxia inh 0 and Mtb betalactam 1.
`COc1cc(C=CC(=O)O)cc(S(=O)(=O)Nc2ccccc2SC)c1OC` gave Mtb hypoxia inh 4.
CCCCCCC(C)(C)c1ccc([C@@H]2C[C@H](O)CC[C@H]2CCCO)c(O)c1 was read as PfHsp40 yeast 68*, CCHF vOTU inh 19 and Mtb betalactam -3.
`O=C(N/N=C/c1sc(N2CCOCC2)nc1-c1ccccc1)c1ccccc1O` gave PfHsp40 yeast 238*, CCHF vOTU inh 8, RecA splice inh 1 and Mtb betalactam 7.
Screening CCN1C(=O)C2C(C)C3=C4C(CC5C(=O)N(CC)C(=O)C5C4[C@@]4(C)C(=NCC5CC5)OC(=O)N4C3=O)C2C1=O (stereo partly specified) returned Mtb hypoxia inh 0.
`O=[N+]([O-])c1ccc(OCCCn2cncn2)cc1` gave PfHsp40 yeast 51*, CCHF vOTU inh -8, RecA splice inh 0, Mtb hypoxia inh 11 and Mtb betalactam -4.
`CC(=O)N(c1ccccc1)c1nc2ccccc2s1` gave PfHsp40 yeast -1, CCHF vOTU inh -8 and Mtb hypoxia inh 18.
O=C(OCCN1CCCC1)C1(c2ccccc2)CCCC1 was read as PfHsp40 yeast 50*!, CCHF vOTU inh 1, RecA splice inh 2 and Mtb hypoxia inh 5.
Screening O=C(c1cccs1)c1coc2ccc(O)cc12 returned PfHsp40 yeast 48*, CCHF vOTU inh -17, RecA splice inh -2, Mtb hypoxia inh 16 and Mtb betalactam 86.
`COc1cccc(C=Nn2c(COc3ccccc3)n[nH]c2=S)c1OC` gave Mtb hypoxia inh -11.
O=C(CNC(=O)c1ccccc1O)NN=Cc1cc(Br)ccc1OC(=O)C=Cc1ccco1 was read as Mtb hypoxia inh 3.
`COC(=O)C1=C(c2cc3ccccc3s2)CC2CCC1N2C(=O)NCCS(C)=O` (stereo unspecified) gave Mtb hypoxia inh 16.
For O=C1c2c(O)cc(O)cc2O[C@H](c2ccc(O)c(O)c2)[C@H]1O the results were PfHsp40 yeast 0, CCHF vOTU inh 7, RecA splice inh -8 and Mtb betalactam 1.
COc1cc(C(=O)ON=C2C3CC4CC(C3)CC2C4)cc(OC)c1OC was read as PfHsp40 yeast 325*, CCHF vOTU inh 7, RecA splice inh 8, Mtb hypoxia inh 4 and Mtb betalactam 93.
Cc1ccc(C)c(S(=O)(=O)N2CCN(Cc3ccc(O)c4ncccc34)CC2)c1 was read as PfHsp40 yeast 323*, CCHF vOTU inh 4, RecA splice inh -1, Mtb hypoxia inh 3 and Mtb betalactam 3.
`Cc1ccc([C@H]2C(C(=O)O)=CC[C@@H](c3ccc(Cl)cc3)N2S(=O)(=O)c2ccccc2C)cc1` gave PfHsp40 yeast 4, Mtb hypoxia inh -1 and Mtb betalactam 6.
For CN(CCOc1ccc(Cl)c(Cl)c1)Cc1ccccc1 the results were PfHsp40 yeast 36*, CCHF vOTU inh -8, Mtb hypoxia inh -1 and Mtb betalactam 9.
For O=C(NC(C1CC1)C1CC1)C1CCC(=O)N(CCCN2CCCC2=O)C1 (stereo unspecified) the results were PfHsp40 yeast 36*, CCHF vOTU inh 4, RecA splice inh -5, Mtb hypoxia inh 1 and Mtb betalactam 2.
`Cc1ccc(C)c(-n2nnnc2Sc2nnnn2-c2ccccc2)c1` gave PfHsp40 yeast 0, CCHF vOTU inh 5, RecA splice inh 71*, Mtb hypoxia inh 7 and Mtb betalactam 29.
Screening Oc1c(Br)c(Br)c(Br)c(Br)c1Br returned PfHsp40 yeast 31* and Mtb betalactam 0.
`Cn1ncc2c(ON=C(N)c3ccc(C(F)(F)F)cc3)ncnc21` gave Mtb hypoxia inh 1.
`CCOC(=O)c1cccc(-c2ccc(C=O)o2)c1` gave PfHsp40 yeast 0, CCHF vOTU inh 10, RecA splice inh 1, Mtb hypoxia inh 11 and Mtb betalactam 22.
Screening Cc1cc(C)c(C(=O)CN2C(=O)NC3(CCCCCC3)C2=O)cc1C returned PfHsp40 yeast 52*, CCHF vOTU inh -1, RecA splice inh -1, Mtb hypoxia inh -1 and Mtb betalactam 2.
`O=C(O)c1cccc(NC(=S)NC(NC(=O)c2cccc([N+](=O)[O-])c2)C(Cl)(Cl)Cl)c1` (stereo unspecified) gave PfHsp40 yeast 24, CCHF vOTU inh 9, RecA splice inh -5, Mtb hypoxia inh -2 and Mtb betalactam -2.
For COc1ccc(C=NN2CCOCC2)cc1COc1ccc(F)cc1 the results were Mtb hypoxia inh 14.
`O=C1c2cc(Br)ccc2N(Cc2ccc(Br)cc2)S(=O)(=O)C1c1cc(Cl)c(Cl)cc1[N+](=O)[O-]` (stereo unspecified) gave PfHsp40 yeast 143* and Mtb betalactam 1.
COc1ccc(-c2csc(C)n2)cc1 was read as PfHsp40 yeast 0, CCHF vOTU inh 0, RecA splice inh 0, Mtb hypoxia inh 2 and Mtb betalactam -1.
Screening COC(=O)c1cccc(-n2sc3ccccc3c2=O)c1 returned PfHsp40 yeast 119*, CCHF vOTU inh 6 and Mtb betalactam 3.
CN1CCc2c(sc(N=Cc3cccs3)c2C(N)=O)C1 was read as Mtb hypoxia inh -10.
Cc1nc(N2CCN(C(=O)c3ccco3)CC2)c2c3c(sc2n1)CC(C)CC3 (stereo unspecified) was read as PfHsp40 yeast 192*, CCHF vOTU inh 13, RecA splice inh 19, Mtb hypoxia inh -13 and Mtb betalactam 96.
For Cc1ccc(-n2[nH]c(C)c(/C=N/NC(=O)c3ccc(O)cc3O)c2=O)cc1 the results were PfHsp40 yeast 76*, RecA splice inh 11 and Mtb betalactam 5.
Nc1ccc(O)c2c1C(=O)c1ccccc1C2=O was read as PfHsp40 yeast 4, CCHF vOTU inh 4, RecA splice inh 42* and Mtb betalactam 3.
For CCCc1cc(C(=O)NNC(=S)NCC2CCCO2)cs1 (stereo unspecified) the results were PfHsp40 yeast 69*, CCHF vOTU inh -19, RecA splice inh -1, Mtb hypoxia inh 7 and Mtb betalactam -5.

Source: PubChem
